Assay [1] concerns the target Mitogen-activated protein kinase 3 (Homo sapiens) (UniProt P27361). Conditions: at 1 µM.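 Also: values are mean percent inhibition of MAPK3.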
Assay [2] concerns the target SRSF protein kinase 3 (Homo sapiens) (UniProt Q9UPE1). Conditions: at 0.1 µM.
Assay [3] has the same target. Conditions: at 1 µM.
For assay [4], the target named is Mitogen-activated protein kinase 14 (Homo sapiens) (UniProt Q16539). Conditions: at 0.1 µM.
The target is the same in assay [5]. Conditions: at 1 µM.
For assay [6], the target named is Mitogen-activated protein kinase 11 (Homo sapiens) (UniProt Q15759). Conditions: at 0.1 µM.
Assay [7] shares this target. The note with it: at 1 µM.
The target in assay [8] is T1, Mitogen-activated protein kinase 13 (Homo sapiens) (UniProt O15264).
T1 sequence (whole entry): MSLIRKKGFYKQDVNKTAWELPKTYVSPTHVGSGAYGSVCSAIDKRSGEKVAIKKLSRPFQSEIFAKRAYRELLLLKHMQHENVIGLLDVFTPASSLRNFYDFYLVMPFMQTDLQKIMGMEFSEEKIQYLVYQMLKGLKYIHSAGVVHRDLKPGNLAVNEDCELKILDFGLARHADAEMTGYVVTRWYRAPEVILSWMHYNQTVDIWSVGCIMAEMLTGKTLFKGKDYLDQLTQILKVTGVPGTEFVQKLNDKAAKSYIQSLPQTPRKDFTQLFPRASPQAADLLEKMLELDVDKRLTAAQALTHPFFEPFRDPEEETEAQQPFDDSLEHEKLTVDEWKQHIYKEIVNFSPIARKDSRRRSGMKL
The note with it: at 0.1 µM.

The target of assay [9] is T1, Mitogen-activated protein kinase 13 (Homo sapiens). Conditions: at 1 µM.
Assay [10] deals with T2, Mitogen-activated protein kinase 12 (Homo sapiens) (UniProt P53778).
T2 sequence (whole entry): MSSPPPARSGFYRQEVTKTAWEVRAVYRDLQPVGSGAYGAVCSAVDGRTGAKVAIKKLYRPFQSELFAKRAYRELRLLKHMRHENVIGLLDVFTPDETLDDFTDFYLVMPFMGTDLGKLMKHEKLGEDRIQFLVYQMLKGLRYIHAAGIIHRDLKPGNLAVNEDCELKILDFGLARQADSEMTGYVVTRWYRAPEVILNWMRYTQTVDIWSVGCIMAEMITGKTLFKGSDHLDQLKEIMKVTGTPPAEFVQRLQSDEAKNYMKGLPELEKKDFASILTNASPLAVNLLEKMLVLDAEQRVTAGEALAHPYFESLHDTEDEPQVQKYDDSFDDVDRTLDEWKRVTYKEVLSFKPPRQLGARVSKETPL
The note with it: at 0.1 µM.

For assay [11], the target named is T2, Mitogen-activated protein kinase 12 (Homo sapiens). The note with it: at 1 µM.
In assay [12] the target is SRSF protein kinase 1 (Homo sapiens) (UniProt Q96SB4). Conditions: at 0.1 µM.
For assay [13] the target is unchanged. The note with it: at 1 µM.
Assay [14] has as its target Phosphatidylinositol 4,5-bisphosphate 3-kinase catalytic subunit alpha isoform (Homo sapiens) (UniProt P42336). The note with it: at 0.1 µM.
Assay [15] has the same target. Conditions: at 1 µM.
The target of assay [16] is T3, Phosphatidylinositol 4,5-bisphosphate 3-kinase catalytic subunit delta isoform (Homo sapiens) (UniProt O00329).
T3 sequence (whole entry): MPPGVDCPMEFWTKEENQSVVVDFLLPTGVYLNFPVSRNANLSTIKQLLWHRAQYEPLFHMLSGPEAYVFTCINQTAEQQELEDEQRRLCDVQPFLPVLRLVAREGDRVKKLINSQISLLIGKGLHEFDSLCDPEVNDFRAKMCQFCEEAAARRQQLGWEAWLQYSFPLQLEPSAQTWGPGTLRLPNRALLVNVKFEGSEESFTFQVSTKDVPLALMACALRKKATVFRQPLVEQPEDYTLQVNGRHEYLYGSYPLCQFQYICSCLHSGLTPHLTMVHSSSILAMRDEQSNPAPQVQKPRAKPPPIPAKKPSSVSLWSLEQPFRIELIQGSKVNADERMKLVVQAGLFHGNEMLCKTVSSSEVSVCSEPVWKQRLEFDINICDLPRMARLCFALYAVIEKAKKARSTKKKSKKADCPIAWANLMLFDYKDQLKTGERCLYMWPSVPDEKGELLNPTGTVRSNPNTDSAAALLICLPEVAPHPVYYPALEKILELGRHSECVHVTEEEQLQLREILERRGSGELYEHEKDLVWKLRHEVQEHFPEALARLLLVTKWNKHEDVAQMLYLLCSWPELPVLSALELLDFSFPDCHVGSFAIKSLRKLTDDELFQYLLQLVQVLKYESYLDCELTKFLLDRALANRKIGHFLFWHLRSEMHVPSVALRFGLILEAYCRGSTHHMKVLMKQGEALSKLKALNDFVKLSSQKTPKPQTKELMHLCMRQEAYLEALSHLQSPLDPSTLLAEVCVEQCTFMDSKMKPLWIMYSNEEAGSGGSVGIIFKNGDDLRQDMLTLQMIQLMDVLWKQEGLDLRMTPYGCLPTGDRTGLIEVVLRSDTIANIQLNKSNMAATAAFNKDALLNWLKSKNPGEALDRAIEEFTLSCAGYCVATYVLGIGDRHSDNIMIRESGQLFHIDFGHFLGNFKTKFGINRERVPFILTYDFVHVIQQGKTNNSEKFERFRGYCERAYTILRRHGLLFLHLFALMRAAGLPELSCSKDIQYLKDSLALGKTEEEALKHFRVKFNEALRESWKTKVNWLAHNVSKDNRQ
The note with it: at 0.1 µM.

Assay [17] addresses T3, Phosphatidylinositol 4,5-bisphosphate 3-kinase catalytic subunit delta isoform (Homo sapiens). The note with it: at 1 µM.
Assay [18] deals with Phosphatidylinositol 4-kinase beta (Homo sapiens) (UniProt Q9UBF8). Conditions: at 0.1 µM.
Assay [19] has the same target. Conditions: at 1 µM.
Assay [20] deals with Sphingosine kinase 1 (Homo sapiens) (UniProt Q9NYA1). Conditions: at 0.1 µM.

Molecules are shown by their SMILES. Values joined by “and” are separate entries in the source; they are usually repeats but may differ in a detail not shown here. Equal values may be shown once.

Drawing on ChEMBL document CHEMBL1961873, “Compounds: GSK PKIS; Assays: Nanosyn kinase panel” (2012), this text covers inhibition for 9 compounds.

SRSF protein kinase 1 (Homo sapiens), sequence (Q96SB4 whole entry): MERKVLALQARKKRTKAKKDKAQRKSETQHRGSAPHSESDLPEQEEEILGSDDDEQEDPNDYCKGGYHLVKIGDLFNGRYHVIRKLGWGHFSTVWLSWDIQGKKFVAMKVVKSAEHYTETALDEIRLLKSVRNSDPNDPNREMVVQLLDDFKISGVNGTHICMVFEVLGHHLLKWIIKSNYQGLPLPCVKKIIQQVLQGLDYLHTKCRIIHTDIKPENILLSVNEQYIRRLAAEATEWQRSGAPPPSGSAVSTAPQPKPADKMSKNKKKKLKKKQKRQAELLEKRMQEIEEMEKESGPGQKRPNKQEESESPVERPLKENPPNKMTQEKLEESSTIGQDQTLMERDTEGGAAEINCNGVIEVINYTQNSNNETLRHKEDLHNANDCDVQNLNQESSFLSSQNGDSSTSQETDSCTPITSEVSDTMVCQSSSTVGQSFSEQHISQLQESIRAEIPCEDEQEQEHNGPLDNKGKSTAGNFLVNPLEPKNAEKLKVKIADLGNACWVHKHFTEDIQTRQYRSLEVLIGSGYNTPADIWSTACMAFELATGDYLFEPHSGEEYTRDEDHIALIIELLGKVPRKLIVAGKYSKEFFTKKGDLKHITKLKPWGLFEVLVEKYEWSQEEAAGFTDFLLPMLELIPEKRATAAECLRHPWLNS
Phosphatidylinositol 4,5-bisphosphate 3-kinase catalytic subunit alpha isoform (Homo sapiens), sequence (P42336 whole entry, canonical isoform): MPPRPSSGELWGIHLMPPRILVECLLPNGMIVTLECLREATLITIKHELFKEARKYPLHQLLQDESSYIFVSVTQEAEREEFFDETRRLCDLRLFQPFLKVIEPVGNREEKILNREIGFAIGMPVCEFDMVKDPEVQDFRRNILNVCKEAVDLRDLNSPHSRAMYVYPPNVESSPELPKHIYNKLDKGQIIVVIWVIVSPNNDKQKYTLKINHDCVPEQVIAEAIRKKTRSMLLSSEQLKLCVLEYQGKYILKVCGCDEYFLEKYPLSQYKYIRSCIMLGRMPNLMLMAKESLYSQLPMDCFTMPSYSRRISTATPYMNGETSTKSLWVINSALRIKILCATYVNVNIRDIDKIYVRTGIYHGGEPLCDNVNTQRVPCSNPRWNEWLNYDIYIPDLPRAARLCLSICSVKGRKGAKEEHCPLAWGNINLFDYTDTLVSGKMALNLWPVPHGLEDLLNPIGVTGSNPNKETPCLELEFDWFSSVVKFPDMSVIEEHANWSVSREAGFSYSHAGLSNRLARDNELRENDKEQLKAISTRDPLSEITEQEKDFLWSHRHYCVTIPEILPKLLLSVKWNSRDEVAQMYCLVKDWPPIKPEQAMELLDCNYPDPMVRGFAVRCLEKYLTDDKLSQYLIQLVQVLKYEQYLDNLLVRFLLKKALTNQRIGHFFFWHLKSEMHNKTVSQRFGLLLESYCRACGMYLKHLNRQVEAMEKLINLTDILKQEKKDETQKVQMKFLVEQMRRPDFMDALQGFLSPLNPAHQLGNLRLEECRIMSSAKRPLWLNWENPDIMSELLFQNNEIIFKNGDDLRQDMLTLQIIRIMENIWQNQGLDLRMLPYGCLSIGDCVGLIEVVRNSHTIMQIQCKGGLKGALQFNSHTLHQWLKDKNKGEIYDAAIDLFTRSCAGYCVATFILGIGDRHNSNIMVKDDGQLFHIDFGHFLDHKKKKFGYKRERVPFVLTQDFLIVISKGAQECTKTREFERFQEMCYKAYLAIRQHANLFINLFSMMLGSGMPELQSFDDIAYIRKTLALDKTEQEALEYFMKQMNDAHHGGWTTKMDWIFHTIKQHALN
Sphingosine kinase 1 (Homo sapiens), sequence (Q9NYA1 whole entry): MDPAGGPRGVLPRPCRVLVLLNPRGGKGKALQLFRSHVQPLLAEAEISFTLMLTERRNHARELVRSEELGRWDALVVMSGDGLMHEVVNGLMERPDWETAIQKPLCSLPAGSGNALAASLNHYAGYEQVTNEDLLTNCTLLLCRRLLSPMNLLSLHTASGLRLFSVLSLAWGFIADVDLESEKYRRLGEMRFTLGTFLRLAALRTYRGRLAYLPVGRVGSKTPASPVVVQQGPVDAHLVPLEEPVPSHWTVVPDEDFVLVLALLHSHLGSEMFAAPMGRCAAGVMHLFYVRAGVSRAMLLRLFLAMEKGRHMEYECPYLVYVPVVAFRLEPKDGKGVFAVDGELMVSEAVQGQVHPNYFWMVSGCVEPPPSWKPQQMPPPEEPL
Mitogen-activated protein kinase 11 (Homo sapiens), sequence (Q15759 whole entry): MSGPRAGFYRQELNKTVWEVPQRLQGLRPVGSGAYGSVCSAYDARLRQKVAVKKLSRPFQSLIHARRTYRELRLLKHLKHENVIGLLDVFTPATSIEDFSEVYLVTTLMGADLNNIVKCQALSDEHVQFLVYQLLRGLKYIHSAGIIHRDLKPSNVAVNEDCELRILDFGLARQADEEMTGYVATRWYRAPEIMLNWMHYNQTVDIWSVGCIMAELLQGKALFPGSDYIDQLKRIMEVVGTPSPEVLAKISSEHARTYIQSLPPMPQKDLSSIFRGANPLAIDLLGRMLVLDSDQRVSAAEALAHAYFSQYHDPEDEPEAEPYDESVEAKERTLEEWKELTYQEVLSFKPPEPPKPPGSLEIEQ
SRSF protein kinase 3 (Homo sapiens), sequence (Q9UPE1 whole entry): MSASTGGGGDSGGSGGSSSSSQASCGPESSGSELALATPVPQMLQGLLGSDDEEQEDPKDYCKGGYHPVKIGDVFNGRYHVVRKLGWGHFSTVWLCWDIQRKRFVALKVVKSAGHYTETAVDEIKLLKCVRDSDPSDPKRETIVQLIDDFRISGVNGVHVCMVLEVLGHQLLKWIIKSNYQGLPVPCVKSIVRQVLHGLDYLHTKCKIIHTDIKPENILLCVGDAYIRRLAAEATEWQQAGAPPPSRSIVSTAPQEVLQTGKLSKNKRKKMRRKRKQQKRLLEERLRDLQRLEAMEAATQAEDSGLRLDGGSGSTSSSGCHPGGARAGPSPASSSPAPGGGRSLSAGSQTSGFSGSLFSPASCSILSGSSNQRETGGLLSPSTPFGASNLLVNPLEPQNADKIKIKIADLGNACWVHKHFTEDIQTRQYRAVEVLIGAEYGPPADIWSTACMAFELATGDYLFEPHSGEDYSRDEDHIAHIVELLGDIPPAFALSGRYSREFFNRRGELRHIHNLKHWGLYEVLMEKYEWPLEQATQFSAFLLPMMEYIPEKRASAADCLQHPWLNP
Phosphatidylinositol 4-kinase beta (Homo sapiens), sequence (Q9UBF8 2-816 limits assumed): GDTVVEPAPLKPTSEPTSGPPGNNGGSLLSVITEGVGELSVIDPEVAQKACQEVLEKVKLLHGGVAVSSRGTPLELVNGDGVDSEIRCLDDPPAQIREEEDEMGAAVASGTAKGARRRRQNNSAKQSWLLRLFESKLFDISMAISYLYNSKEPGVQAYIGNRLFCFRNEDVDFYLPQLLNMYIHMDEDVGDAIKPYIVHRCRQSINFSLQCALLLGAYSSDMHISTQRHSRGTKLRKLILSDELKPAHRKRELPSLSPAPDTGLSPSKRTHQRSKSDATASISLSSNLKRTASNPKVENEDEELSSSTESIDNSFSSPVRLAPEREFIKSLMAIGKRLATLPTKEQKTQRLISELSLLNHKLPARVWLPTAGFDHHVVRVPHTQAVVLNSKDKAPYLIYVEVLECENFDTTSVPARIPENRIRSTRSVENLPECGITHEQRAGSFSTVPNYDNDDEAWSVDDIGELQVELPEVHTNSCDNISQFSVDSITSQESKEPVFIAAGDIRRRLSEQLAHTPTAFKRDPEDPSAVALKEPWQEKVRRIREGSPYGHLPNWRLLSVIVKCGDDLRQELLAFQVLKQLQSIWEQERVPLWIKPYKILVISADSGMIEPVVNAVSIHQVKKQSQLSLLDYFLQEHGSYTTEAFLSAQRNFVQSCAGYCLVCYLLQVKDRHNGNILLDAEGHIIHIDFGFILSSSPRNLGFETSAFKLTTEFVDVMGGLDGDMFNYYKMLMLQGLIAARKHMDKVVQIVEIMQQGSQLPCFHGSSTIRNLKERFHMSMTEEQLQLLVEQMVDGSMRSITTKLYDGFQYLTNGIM
Mitogen-activated protein kinase 3 (Homo sapiens), sequence (P27361 whole entry): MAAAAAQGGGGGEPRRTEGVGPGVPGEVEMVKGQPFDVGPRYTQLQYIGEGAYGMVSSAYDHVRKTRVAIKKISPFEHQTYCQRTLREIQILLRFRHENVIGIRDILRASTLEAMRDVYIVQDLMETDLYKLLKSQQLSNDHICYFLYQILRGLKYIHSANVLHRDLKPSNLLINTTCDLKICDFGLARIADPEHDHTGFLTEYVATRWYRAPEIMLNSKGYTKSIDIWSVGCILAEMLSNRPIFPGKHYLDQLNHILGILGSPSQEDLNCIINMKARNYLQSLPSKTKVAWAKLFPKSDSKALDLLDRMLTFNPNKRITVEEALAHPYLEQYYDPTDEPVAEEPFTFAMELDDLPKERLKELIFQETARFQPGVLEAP
Mitogen-activated protein kinase 14 (Homo sapiens), sequence (Q16539 whole entry): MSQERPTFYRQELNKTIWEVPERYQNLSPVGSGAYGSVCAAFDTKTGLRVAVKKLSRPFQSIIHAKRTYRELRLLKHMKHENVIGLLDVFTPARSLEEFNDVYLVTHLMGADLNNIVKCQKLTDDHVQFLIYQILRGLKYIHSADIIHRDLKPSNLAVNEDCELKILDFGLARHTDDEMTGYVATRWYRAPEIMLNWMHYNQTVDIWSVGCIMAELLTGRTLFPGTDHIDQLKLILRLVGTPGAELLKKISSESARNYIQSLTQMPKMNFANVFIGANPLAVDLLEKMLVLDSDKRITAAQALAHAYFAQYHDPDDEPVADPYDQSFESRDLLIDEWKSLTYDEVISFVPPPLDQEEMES

For orientation: inhibition means the relative decrease from the control value, in per cent. On to `CCN1CCC(C(=O)Nc2n[nH]c3nnc(-c4cccc(F)c4F)cc23)CC1`, for which the inhibition in assay [1] was -0.23%; in [2], -0.64%; in assay [3] it was -0.52%; in assay [4], -0.33%; in [5], -0.72%; in assay [6], 0.08%. Moreover, the inhibition is 0.51% in assay [7]; -1.52% in assay [8]; -2.25% in [9]; -0.79% in assay [10]; -1.22% in assay [11]; -1.43% in assay [12]. In addition, the inhibition in [13] is 0.92%; in [14], -1.4%; in assay [15] it was -2.49%; in [16], -3.18%; in assay [17], -0.47%; in assay [18], 0.1%. In addition, the inhibition is -1.04% in assay [19] and 0.46% in [20].

Take `CN1CCC(n2cnc(-c3ccc(F)cc3)c2-c2ccnc(NCCO)n2)CC1`: the inhibition is 6.51% in [1]; -0.9% in assay [2]; 1.7% in assay [3]; 66.3% in assay [4]; 86.3% in [5]; 12.9% in assay [6]. Besides, the inhibition in [7] is 52.5%; in [8] it was 2.89%; in [9], 4.31%; in assay [10] it was 3.94%; in [11] it was 3.15%; in [12], -1.01%. Further, the inhibition was 3.27% in [13]; 3.91% in assay [14]; 2.41% in assay [15]; 1.87% in assay [16]; 2.25% in assay [17]; -3.16% in [18]. In addition, the inhibition in assay [19] was determined as 4.51%; in assay [20], 9.04%.

For the compound `CCS(=O)(=O)c1ccc(OC)c(Nc2ncc(-c3cccc(C(C)=O)c3)o2)c1`, the inhibition in [1] came out at 4.06%; in assay [2], 0.96%; in assay [3], 0.97%; in assay [4] it was 2.16%; in assay [5] it was 5.09%; in assay [6] it was 3.95%. The inhibition in assay [7] was 3.42%; in assay [8], -0.9%; in assay [9] it was 3.45%; in assay [10] it was -1.65%; in [11] it was 1.14%; in assay [12] it was -0.6%. The inhibition is 4.89% in assay [13]; 2.7% in assay [14]; 1.8% in [15]; 0.22% in assay [16]; -1.96% in assay [17]; 2.44% in assay [18]. Also, the inhibition in assay [19] was -1.58%; in assay [20] it was 13.1%.

As for `CN1CCN(Cc2ccc(-c3cc4ncnc(Nc5ccc(OCc6cccc(F)c6)c(Cl)c5)c4s3)o2)CC1`, the inhibition was 4.3% and 6.64% in assay [1]; -2.01% and -2.56% in [2]; -1.87% and -0.88% in [3]; 11.4% and 3.49% in assay [4]; 11.9% and 8.59% in [5]; 7.76% and 7.78% in assay [6]. The inhibition in assay [7] was 11.5% and 9.04%; in [8] it was 2.21% and 1.13%; in assay [9], 1.76% and 5.79%; in assay [10], 1.79% and 3.59%; in assay [11] it was 2.94% and 2.8%; in assay [12], -2.39% and -1.61%. Further, the inhibition in assay [13] is -2.07% and 0.69%; in [14] it was 1.34% and 4.72%; in assay [15] it was 2.47% and 5.81%; in assay [16], 1.29% and 2.75%; in assay [17], 3.39% and 4.31%; in [18], 0.91%. In addition, the inhibition in assay [19] was 1.06%; in assay [20] it was 10.5% and 0.88%.

As to `CCOc1ccc2c(-c3ccnc(Nc4cc(OC)cc(C(F)(F)F)c4)n3)cnn2n1`, the inhibition is 2.27% in [1]; -0.03% in [2]; -0.23% in assay [3]; 8.65% in assay [4]; 2.85% in [5]; -0.59% in assay [6]. In addition, the inhibition in assay [7] is 1.71%; in [8] it was 0.55%; in assay [9] it was 2.07%; in assay [10], 3.42%; in [11] it was 1.08%; in assay [12], -1.1%. Besides, the inhibition in [13] is -0.9%; in assay [14], -0.03%; in assay [15] it was 5.25%; in [16], -1.72%; in assay [17], 10.2%; in assay [18], 3.54%. The inhibition was -4.92% in [19] and -3.8% in [20].

As to `OCCCNc1nccc(-c2c(-c3ccc(F)cc3)nn3cc(C(F)(F)F)ccc23)n1`, the inhibition in assay [1] was found to be 5.6%; in assay [2], 1.09%; in assay [3], 3.54%; in [4] it was 64.4%; in [5], 91%; in assay [6] it was 22.7%. Also, the inhibition was 68.7% in assay [7]; 4.11% in assay [8]; 3.39% in assay [9]; 3.46% in assay [10]; 2.13% in assay [11]; -1.12% in assay [12]. The inhibition in [13] was -3.43%; in [14], 2.12%; in assay [15], 2.75%; in assay [16], 4.76%; in [17] it was 4.87%; in assay [18], 4.2%. Besides, the values for the inhibition in assay [19] and in assay [20] were -3.41% and -0.34%, respectively.

With `CC(C)c1ccc(-c2cc(-c3c[nH]nc3-c3ccccn3)ccn2)cc1`, the inhibition is -2.17% in assay [1]; -1.14% in assay [2]; 0.11% in assay [3]; 5.48% in [4]; 15.8% in assay [5]; 1.06% in [6]. For the same compound, the inhibition was 8.12% in assay [7]; 5.51% in [8]; 0.87% in assay [9]; 0.13% in [10]; 1.41% in [11]; -1.6% in [12]. Further, the inhibition is -2.44% in assay [13]; 0.78% in [14]; 1.76% in [15]; 0.89% in assay [16]; 4.14% in [17]; 1.73% in assay [18]. For the same compound, the figures for the inhibition in assay [19] and in assay [20] were 0.67% and 1.34%, respectively.

Regarding `Cc1nnc(-c2cccc(-c3ccc(C(=O)NCC4CC4)cc3)c2)o1`, the inhibition in [1] is 6.64%; in [2], -1.05%; in assay [3] it was -0.94%; in [4], 4.85%; in [5] it was 12.2%; in assay [6], 3.66%. Further, the inhibition in assay [7] is 7.35%; in [8] it was 3.76%; in assay [9], 3.54%; in assay [10], 4.5%; in assay [11] it was 2.67%; in assay [12] it was -0.9%. Moreover, the inhibition is 2.29% in assay [13]; 2.25% in assay [14]; 2.72% in assay [15]; -0.87% in assay [16]; -2.41% in assay [17]; -0.63% in [18]. For the same compound, the inhibition is -1.44% in [19] and -1.27% in [20].

`COc1ccccc1-c1cc(/C=C2\C(=O)Nc3ncc(Br)cc32)cc(Br)c1O`: the inhibition in assay [1] is 2.3%; in [2], 0.86%; in assay [3], -0.04%; in assay [4] it was 2.73%; in assay [5] it was 11.3%; in [6], 5.59%. Also, the inhibition in assay [7] was 5.73%; in [8] it was 0.15%; in assay [9] it was 9.18%; in assay [10], 2.49%; in assay [11], 4.01%; in assay [12], -2.27%. Besides, the inhibition in assay [13] is -5.25%; in [14], 8.24%; in [15], 18.6%; in assay [16], 7.45%; in assay [17], 13.9%; in assay [18], -5.01%. Further, the values for the inhibition in assay [19] and in assay [20] were 7.13% and 0.8%, respectively.
